Source: PubChem BioAssay AID652031 (The Scripps Research Institute Molecular Screening Center, 2013)
Screen size: about 16,000 compounds; about 70 (0.4%) were called active. Cut-off read from the data, not from the text of the source: active = inhibition above about 50%; inactive = the rest. For the sample, actives were picked, then their nearest neighbours and some compounds at random.

Target: Kappa-type opioid receptor (Homo sapiens) (UniProt P41145)
Assay: antagonists of human kappa opioid receptor OPRK1, Maybridge library (AID 652031)
Conditions: OPRK1 cells, antagonist mode, fluorescence readout; at 9 µM; stronger effect = higher value

Kappa-type opioid receptor (Homo sapiens), sequence (P41145 whole entry, looked up): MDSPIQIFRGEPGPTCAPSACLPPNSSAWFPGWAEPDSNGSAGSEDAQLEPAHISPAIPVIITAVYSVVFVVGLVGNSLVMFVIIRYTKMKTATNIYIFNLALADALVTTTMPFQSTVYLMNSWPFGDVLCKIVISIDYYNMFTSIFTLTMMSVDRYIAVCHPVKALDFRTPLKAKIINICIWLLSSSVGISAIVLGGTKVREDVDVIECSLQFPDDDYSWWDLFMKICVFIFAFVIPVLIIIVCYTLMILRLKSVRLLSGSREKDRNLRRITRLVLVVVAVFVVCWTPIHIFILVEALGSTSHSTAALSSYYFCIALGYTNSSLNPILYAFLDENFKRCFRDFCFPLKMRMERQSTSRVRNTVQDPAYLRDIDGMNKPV

Row | SMILES | inhibition
1 | c1ccc(-c2nsc(N3CCNCC3)n2)cc1 | 1.1% (inactive)
2 | C=CCn1c(SCC(=O)Nc2nnc(-c3cccs3)s2)nnc1-c1ccco1 | 8.8% (inactive)
3 | COC(=O)c1cccc(CSc2ncccc2C(=O)O)c1 | 15.2% (inactive)
4 | CCOc1c(N2CCCCC2)c(=O)c1=O | 13.6% (inactive)
5 | Cc1nnsc1C(=O)NN(C)c1ccc([N+](=O)[O-])cn1 | 14.8% (inactive)
6 | CC(C)(C)C(=O)NNC(=O)c1ccc(Oc2ccc(C3SCCS3)cc2)o1 | 30.1% (inactive)
7 | Cc1ccc2c(c1)C(=O)C(=O)S2 | -13.9% (inactive)
8 | CSc1cccc(NC(=O)C(=O)NCCc2ccccn2)c1 | 17.5% (inactive)
9 | O=C(NNC(=S)Nc1ccc(S(=O)(=O)N2CCCCC2)cc1)c1ccncc1 | 6% (inactive)
10 | O=c1oc2c3ccccc3c3oc(=O)sc3c2s1 | 13.6% (inactive)
11 | Cc1ccc([N+](=O)[O-])c(C(=O)NCC(=O)O)c1 | -15.5% (inactive)
12 | Oc1ccc(-n2cncn2)cc1 | -0.4% (inactive)
13 | COC(=O)C1=C(NNc2ncc(Cl)cc2C(F)(F)F)CSC1 | -2.3% (inactive)
14 | CCCc1c(C(=O)O)cnn1-c1ccc(Cl)cc1 | -5.5% (inactive)
15 | O=C(CN1CCOCC1)NNC(=O)c1cccs1 | 9.5% (inactive)
16 | N#Cc1cccnc1NNC(=O)Nc1ccc(OCc2ccccc2)cc1 | 13.7% (inactive)
17 | Cc1cc(C(=O)NNC(=O)c2cc(C)n(C(C)(C)C)n2)no1 | 8.1% (inactive)
18 | CC(CC(=O)O)Oc1ccc(Cl)cc1[N+](=O)[O-] (configuration not stated) | -0.1% (inactive)
19 | CC(C)(C)C(=O)Nc1c(Br)c(C2CC2)nn1-c1ccccc1 | 4.1% (inactive)
20 | O=c1o[nH]c(-c2ccccc2)c1N=Nc1c(F)cccc1Cl | 4.9% (inactive)
21 | CS/C(=N/S(=O)(=O)c1c(C)noc1C)NNC(=O)Nc1ccc(Cl)cc1 | 1.3% (inactive)
22 | O=C(NCc1cccnc1)c1ccccc1NC(=O)c1c(F)cccc1F | -15.7% (inactive)
23 | O=C1CCCCC(=O)c2ccccc2N1 | 7.1% (inactive)
24 | N#CCc1ccc(OC(=O)c2cccnc2)cc1 | -6.4% (inactive)

Row | SMILES | inhibition
25 | CCCCCCCN=C(C)c1ccccc1O | -21.6% (inactive)
26 | Cc1ccccc1C(=O)NNC(=O)c1ccccc1C1=NCCCN1 | -4.3% (inactive)
27 | Cn1cc(C(=O)Nc2ccc(F)c(Cl)c2)c(N)n1 | 20.6% (inactive)
28 | CCOC(=O)c1nnc2c(Br)c(C)nn2c1C | 3.1% (inactive)
29 | O=C(OCc1ccco1)c1cnc(Nc2ccc(OC(F)(F)F)cc2)nc1C(F)(F)F | 17.4% (inactive)
30 | COC(=O)c1ccccc1NC(=S)NNC(=O)c1ccc([N+](=O)[O-])cc1 | 7.8% (inactive)
31 | O=C(NC(=O)C1CCN(c2ncccc2[N+](=O)[O-])CC1)Nc1ccc(Cl)cc1 | -2% (inactive)
32 | O=C(CCc1ccc(O)cc1)N/N=C/c1cc(Cl)cc(Cl)c1O | 6.4% (inactive)
33 | O=S(=O)(c1ccc(Cl)s1)N1CCN(c2ccccc2)CC1 | -14.3% (inactive)
34 | Cc1ccc(/C=c2\sc3nc4ccccc4n3c2=O)o1 | 53.6% (active)
35 | O=C(NCc1ccc(F)cc1F)c1cc(C(F)(F)F)cc(C(F)(F)F)c1 | 2.1% (inactive)
36 | O=C(N/N=C/c1ccc(Cl)cc1Cl)/C(=C/c1cccs1)NC(=O)c1ccccc1 | 11.5% (inactive)
37 | CC(=O)c1nnc2cc(C)nn2c1C | 28.9% (inactive)
38 | CC(=O)c1cc([N+](=O)[O-])c(NC2CCCCC2)s1 | -27.9% (inactive)
39 | CCCN(CCC)S(=O)(=O)c1ccc(C(=O)NNC(=O)c2cc(OC)c(OC)c(OC)c2)cc1 | -2.1% (inactive)
40 | Cc1nc2c(ncn2-c2ccccc2)c(=O)n1NC(=O)CN1CCCC1 | 1.8% (inactive)
41 | Cc1nc(C(F)(F)F)ccc1NC(=O)/C=C\C(=O)O | -4.6% (inactive)
42 | O=S(=O)(Cc1cccc(C(F)(F)F)c1)NCc1ccc2c(c1)OCO2 | 9.5% (inactive)
43 | Cc1nn(S(=O)(=O)c2ccc(Cl)cc2)cc1-c1ccccc1 | 0.1% (inactive)
44 | CCOC(=O)c1cc(C)n(-c2cccc([N+](=O)[O-])c2)c1-c1ccccc1 | -0.8% (inactive)
45 | CCOC(=O)C(NC(=O)c1ccco1)(Nc1cc(C)ccn1)C(F)(F)F (configuration not stated) | -1.7% (inactive)
46 | O=[N+]([O-])c1ccc2ncccc2c1-n1cccc1 | -23.5% (inactive)
47 | O=C(Nc1ccccc1C(=O)NC1CCSC1)c1cccc(Cl)c1 (configuration not stated) | -15% (inactive)
48 | OC(CNCc1ccc2c(c1)OCO2)COc1ccccc1 (configuration not stated) | -20.1% (inactive)

Row | SMILES | inhibition
49 | O=c1[nH]cc(Br)c(=O)[nH]1 | 6.1% (inactive)
50 | NC(=O)C1CCN(CC(O)COc2ccc(Cl)c(Cl)c2)CC1 (configuration not stated) | -8.2% (inactive)
51 | O=C1C(Cl)=C(Oc2cc(Cl)c(Cl)cc2Cl)C(=O)c2ccccc21 | 21.4% (inactive)
52 | S=C(NNC(=S)NC1CC2C=CC1C2)NC1CC2C=CC1C2 (configuration not stated) | -4.1% (inactive)
53 | c1ccc(C2=NCCN=C2c2ccccc2)cc1 | -1.9% (inactive)
54 | CN(C(=O)Nc1ccc(Cl)cc1)n1cnc2ccccc2c1=O | -1.9% (inactive)
55 | CCOC(=O)CCSc1cc(-n2cccc2)c(Cl)cc1[N+](=O)[O-] | -12.9% (inactive)
56 | O=C(NCc1ccc2c(c1)OCO2)c1sccc1Br | -14.9% (inactive)
57 | Cc1noc(C)c1C(=O)N1CCOCC1 | 0.6% (inactive)
58 | O=C(O)CCC(=O)Nc1ccccc1 | 9.6% (inactive)
59 | O=c1[nH]c2cc(Cl)c(Cl)cc2n1-c1ccncc1 | -14.5% (inactive)
60 | N#Cc1cc([N+](=O)[O-])c(N2CCCC2)cc1N1CCCC1 | -4.1% (inactive)
61 | CC(C)c1ccc(N2C(=O)/C(=C\c3ccc(-c4ccc([N+](=O)[O-])cc4)o3)SC2=S)cc1 | 8.3% (inactive)
62 | COC(=O)CCN1CCc2cc(N=Nc3ccc(C(F)(F)F)cc3)ccc21 | 15.2% (inactive)
63 | CC(C)(C)c1cc(C(=O)/C=C2/NC(=O)CS2)no1 | 6.7% (inactive)
64 | O=C(O)CCC(=O)Nc1ccc2c(c1)OCCCO2 | 8.3% (inactive)
65 | COc1ccc2c(OC(C)=O)coc2c1 | -6.7% (inactive)
66 | O=C(c1ccccc1I)c1c[nH]c2ccccc12 | 2.4% (inactive)
67 | O=C1C=C(NNc2ccccc2)CCC1 | -30.2% (inactive)
68 | c1ccc(-n2cccc2)c(N2CCCCC2)c1 | -9.4% (inactive)
69 | Cc1ccc(NC(C(=O)O)c2ccccc2)cc1 (configuration not stated) | -11.7% (inactive)
70 | CC(C)CCOS(=O)(=O)c1ccc2c(c1)Cc1cc(S(=O)(=O)OCCC(C)C)ccc1-2 | -2.5% (inactive)
71 | CCOC(=O)c1c(C)csc1NC(=O)CC(=O)C(F)(F)F | -3% (inactive)
72 | Cc1c(C)c(C)c(CSC(=N)CC#N)c(C)c1C | -7.6% (inactive)
